Where a chain is given by its changes, count along the chain named.

Binding signal data for twelve sequences are collected here from PMC5700166.

Holding throughout (assay): protein-binding microarray (PBM); PBM: ~300 nM protein, 6 mM HEPES pH 7.8, 80 mM KCl, 0.5 mM EDTA, 0.5 mM EGTA, 6% glycerol, 35 ng/ul poly-dIdC, 1% milk, 1 h, room temperature; Ap Aiptasia and Nv Nematostella (sea anemones) / Co Capsaspora / Aq Amphimedon (sponge) / Dm Drosophila / Hu human; RHD is the Rel homology domain; high values mean tight binding
What all share (conditions): dsDNA, one strand shown

The target of experiment [1] is T1, GST-Ap-NF-kB RHD (Exaiptasia pallida (Aiptasia), UniProt A0A913YAJ5 2-422).
T1 sequence: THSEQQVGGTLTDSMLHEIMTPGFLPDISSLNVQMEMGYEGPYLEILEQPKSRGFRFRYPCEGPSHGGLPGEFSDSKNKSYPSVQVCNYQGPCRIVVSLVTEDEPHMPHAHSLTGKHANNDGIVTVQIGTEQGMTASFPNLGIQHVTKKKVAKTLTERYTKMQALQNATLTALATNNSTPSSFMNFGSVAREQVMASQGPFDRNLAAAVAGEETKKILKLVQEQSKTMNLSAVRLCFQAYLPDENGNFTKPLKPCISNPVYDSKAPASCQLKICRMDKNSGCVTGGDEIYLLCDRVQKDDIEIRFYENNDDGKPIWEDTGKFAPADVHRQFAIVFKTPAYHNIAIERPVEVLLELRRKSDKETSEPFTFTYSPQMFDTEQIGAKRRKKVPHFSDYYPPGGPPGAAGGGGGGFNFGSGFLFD

Experiment [2] concerns the target T2, GST-Nv-NF-kB (Cys allele) (Nematostella vectensis, UniProt E5G601 2-411).
T2 sequence: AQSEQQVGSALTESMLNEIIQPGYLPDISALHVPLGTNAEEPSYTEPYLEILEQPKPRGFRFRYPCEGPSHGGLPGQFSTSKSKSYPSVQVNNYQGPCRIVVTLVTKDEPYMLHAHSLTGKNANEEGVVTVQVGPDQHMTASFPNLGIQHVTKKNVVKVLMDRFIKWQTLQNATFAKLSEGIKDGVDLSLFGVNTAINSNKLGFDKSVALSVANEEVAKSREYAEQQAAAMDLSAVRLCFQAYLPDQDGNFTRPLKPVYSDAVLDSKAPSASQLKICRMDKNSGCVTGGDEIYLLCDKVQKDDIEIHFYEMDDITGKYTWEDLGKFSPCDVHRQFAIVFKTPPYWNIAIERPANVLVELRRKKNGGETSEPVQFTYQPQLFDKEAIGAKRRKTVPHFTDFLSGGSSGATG

Experiment [3] deals with T3, GST-Nv-NF-kB (Ser allele) (Nematostella vectensis, UniProt A7UNT2 2-411).
T3 sequence: T2 sequence with Q21R, C66S, S207N, E215Q, V217A, E225K, A268E, D399E

The target of experiment [4] is T4, GST-Co-NF-kB (Capsaspora owczarzaki, UniProt F1ARL5 200-546).
T4 sequence: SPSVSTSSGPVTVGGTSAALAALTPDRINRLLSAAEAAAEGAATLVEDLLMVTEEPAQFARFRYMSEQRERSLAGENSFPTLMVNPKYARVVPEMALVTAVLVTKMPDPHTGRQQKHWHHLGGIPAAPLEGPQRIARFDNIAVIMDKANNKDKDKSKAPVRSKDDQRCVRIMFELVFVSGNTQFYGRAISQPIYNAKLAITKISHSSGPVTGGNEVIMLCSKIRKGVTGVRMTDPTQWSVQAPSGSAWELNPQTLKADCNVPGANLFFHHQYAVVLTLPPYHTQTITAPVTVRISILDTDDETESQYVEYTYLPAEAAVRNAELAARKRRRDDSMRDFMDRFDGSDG

The target in experiment [5] is T5, GST-Dm-Relish (Drosophila melanogaster, UniProt Q94527 99-473).
T5 sequence: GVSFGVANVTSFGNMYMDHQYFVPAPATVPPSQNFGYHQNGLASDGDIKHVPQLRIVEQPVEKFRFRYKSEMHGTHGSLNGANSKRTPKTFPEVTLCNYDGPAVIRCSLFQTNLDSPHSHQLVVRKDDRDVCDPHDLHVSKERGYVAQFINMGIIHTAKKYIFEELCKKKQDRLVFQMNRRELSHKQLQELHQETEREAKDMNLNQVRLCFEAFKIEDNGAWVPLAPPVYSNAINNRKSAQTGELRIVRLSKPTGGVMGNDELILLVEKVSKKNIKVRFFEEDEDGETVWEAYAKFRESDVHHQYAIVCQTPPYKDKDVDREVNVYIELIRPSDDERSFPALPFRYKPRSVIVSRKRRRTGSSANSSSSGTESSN

In experiment [6] the target is T6, GST-Aq-NF-kB (Amphimedon queenslandica, UniProt A9Y5G7 2-389).
T6 sequence: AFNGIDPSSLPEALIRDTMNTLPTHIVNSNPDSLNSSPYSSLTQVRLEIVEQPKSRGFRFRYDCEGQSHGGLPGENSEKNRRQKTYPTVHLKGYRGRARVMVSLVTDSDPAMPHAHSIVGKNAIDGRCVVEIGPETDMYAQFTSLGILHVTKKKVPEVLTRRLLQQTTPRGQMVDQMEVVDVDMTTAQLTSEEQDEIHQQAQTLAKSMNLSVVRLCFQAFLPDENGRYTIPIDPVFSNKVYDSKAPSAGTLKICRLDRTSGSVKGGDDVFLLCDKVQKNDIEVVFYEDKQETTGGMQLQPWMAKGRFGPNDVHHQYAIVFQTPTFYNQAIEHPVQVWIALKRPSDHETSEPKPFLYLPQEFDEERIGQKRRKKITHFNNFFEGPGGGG

Experiment [7] concerns the target GST-Hu-p50 (Homo sapiens, UniProt P19838 7-356).

GST-Hu-p50, sequence (P19838 7-356): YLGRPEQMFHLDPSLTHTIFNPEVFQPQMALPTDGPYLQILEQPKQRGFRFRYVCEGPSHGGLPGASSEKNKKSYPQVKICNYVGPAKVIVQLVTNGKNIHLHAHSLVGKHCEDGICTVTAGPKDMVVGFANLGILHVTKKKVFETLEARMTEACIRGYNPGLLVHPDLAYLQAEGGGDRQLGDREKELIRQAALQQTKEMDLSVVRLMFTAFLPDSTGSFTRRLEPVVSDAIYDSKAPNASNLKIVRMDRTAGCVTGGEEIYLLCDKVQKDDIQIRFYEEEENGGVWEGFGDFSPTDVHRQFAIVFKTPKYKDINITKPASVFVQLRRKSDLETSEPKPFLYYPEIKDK

As for “CCGATTAACATCAGGGGACGTACTGATGTTAATCGGGTCTTGATTCGCTTGACGCTGCTG”, the binding signal worked out at 4.18 z-score in experiment [1]; 3.48 z-score in experiment [2]; 3.58 z-score in experiment [3]; 2.33 z-score in experiment [4]; 6.95 z-score in experiment [5]; 4.39 z-score in experiment [6]. This sequence yielded a binding signal in experiment [7] of 3.75 z-score.

In the case of “CCGATTAACATCACCCAATTCCCTGATGTTAATCGGGTCTTGATTCGCTTGACGCTGCTG”, the binding signal in experiment [1] was found to be 3.33 z-score; in experiment [2] it was 3.63 z-score; in experiment [3] it was 4.42 z-score; in experiment [4], 2.69 z-score; in experiment [5], 1.62 z-score; in experiment [6] it was 2.94 z-score. In addition, the binding signal in experiment [7] amounted to 2.81 z-score.

Take “CCGATTAACATCAGGGGAACTACTGATGTTAATCGGGTCTTGATTCGCTTGACGCTGCTG”: the binding signal came out at 6.92 z-score in experiment [1]; 6.99 z-score in experiment [2]; 7.41 z-score in experiment [3]; 5.65 z-score in experiment [4]; 9.35 z-score in experiment [5]; 6.91 z-score in experiment [6]. Also, in experiment [7], the binding signal amounted to 5.5 z-score.

Consider “CCGATTAACATCAGGATTACCCATGATGTTAATCGGGTCTTGATTCGCTTGACGCTGCTG”, for which the binding signal in experiment [1] was found to be 2.92 z-score; in experiment [2], 2.65 z-score; in experiment [3] it was 2.12 z-score; in experiment [4] it was 1.67 z-score; in experiment [5] it was 2.52 z-score; in experiment [6], 3.19 z-score. Moreover, in experiment [7], the binding signal is 1.83 z-score.

As for “CCGATTAACATCAAAATAGTCCCTGATGTTAATCGGGTCTTGATTCGCTTGACGCTGCTG”, the binding signal in experiment [1] stood at 7.45 z-score; in experiment [2], 7.77 z-score; in experiment [3], 7.5 z-score; in experiment [4] it was 2.01 z-score; in experiment [5] it was 4.37 z-score; in experiment [6], 6.34 z-score. The same sequence gave a binding signal in experiment [7] of 5.5 z-score.

Regarding “CCGATTAACATCAAGAAATCCCCTGATGTTAATCGGGTCTTGATTCGCTTGACGCTGCTG”, the binding signal in experiment [1] was 9.62 z-score; in experiment [2], 11.5 z-score; in experiment [3], 12.5 z-score; in experiment [4], 4.27 z-score; in experiment [5] it was 9.61 z-score; in experiment [6] it was 7.7 z-score. Besides, the binding signal in experiment [7] is 7.69 z-score.

For “CCGATTAACATCAAAGCCCCCCCTGATGTTAATCGGGTCTTGATTCGCTTGACGCTGCTG”, the binding signal in experiment [1] turned out to be 5.97 z-score; in experiment [2], 4.23 z-score; in experiment [3], 4.62 z-score; in experiment [4] it was 4.66 z-score; in experiment [5] it was 6.01 z-score; in experiment [6], 5.12 z-score. Moreover, the binding signal in experiment [7] was determined as 4.63 z-score.

Take “CCGATTAACATCAAAAGGGAATTTGATGTTAATCGGGTCTTGATTCGCTTGACGCTGCTG”: the binding signal in experiment [1] is 3.2 z-score; in experiment [2], 6.76 z-score; in experiment [3] it was 7.17 z-score; in experiment [4], 1.41 z-score; in experiment [5], 4.25 z-score; in experiment [6] it was 4.96 z-score. In experiment [7], this sequence displayed a binding signal of 5.13 z-score.

“CCGATTAACATCACGGGTTCCCCTGATGTTAATCGGGTCTTGATTCGCTTGACGCTGCTG”: the binding signal in experiment [1] was determined as 7.55 z-score; in experiment [2] it was 5.61 z-score; in experiment [3] it was 6.62 z-score; in experiment [4] it was 5.5 z-score; in experiment [5], 7.65 z-score; in experiment [6] it was 4.79 z-score. In addition, the binding signal in experiment [7] turned out to be 4.64 z-score.

Take “CCGATTAACATCAATAATTTCCCTGATGTTAATCGGGTCTTGATTCGCTTGACGCTGCTG”: the binding signal in experiment [1] is 4.38 z-score; in experiment [2], 6.39 z-score; in experiment [3], 7.05 z-score; in experiment [4], 4.82 z-score; in experiment [5], 3.45 z-score; in experiment [6], 5.17 z-score. The same sequence came in with a binding signal in experiment [7] of 5 z-score.

Turning to “CCGATTAACATCAGATATCCCCCTGATGTTAATCGGGTCTTGATTCGCTTGACGCTGCTG”, the binding signal was found to be 7.25 z-score in experiment [1]; 6.62 z-score in experiment [2]; 7.52 z-score in experiment [3]; 6.39 z-score in experiment [4]; 5.78 z-score in experiment [5]; 5.89 z-score in experiment [6]. In experiment [7], this sequence had a binding signal of 5.59 z-score.

With “CCGATTAACATCAATCACCCCCCTGATGTTAATCGGGTCTTGATTCGCTTGACGCTGCTG”, the binding signal in experiment [1] came to 4.05 z-score; in experiment [2], 4.27 z-score; in experiment [3], 4.76 z-score; in experiment [4], 4.97 z-score; in experiment [5], 4.64 z-score; in experiment [6], 5.36 z-score. Moreover, the binding signal in experiment [7] was found to be 4.4 z-score.
